# Test results reported in PubChem BioAssay (NCATS).
# Records with an inconclusive call do not appear. Entries that show only a call come without a potency. Calls of active or inactive are those of the source. Unless noted, the call rests on the fitted dose curve; in most records, active means well fitted activation curve with a large enough effect in the main read-out, with a control signal flat (not every such curve was filed as active); inconclusive means small, poorly fitted or top-dose-only effect, or effect the other way, or a change in a side signal; inactive means flat fitted curve, though single readings scatter.
# Target: 3',5'-cyclic-AMP phosphodiesterase 4B (Homo sapiens) (UniProt Q07343)
# Sequence (Q07343 whole entry, looked up): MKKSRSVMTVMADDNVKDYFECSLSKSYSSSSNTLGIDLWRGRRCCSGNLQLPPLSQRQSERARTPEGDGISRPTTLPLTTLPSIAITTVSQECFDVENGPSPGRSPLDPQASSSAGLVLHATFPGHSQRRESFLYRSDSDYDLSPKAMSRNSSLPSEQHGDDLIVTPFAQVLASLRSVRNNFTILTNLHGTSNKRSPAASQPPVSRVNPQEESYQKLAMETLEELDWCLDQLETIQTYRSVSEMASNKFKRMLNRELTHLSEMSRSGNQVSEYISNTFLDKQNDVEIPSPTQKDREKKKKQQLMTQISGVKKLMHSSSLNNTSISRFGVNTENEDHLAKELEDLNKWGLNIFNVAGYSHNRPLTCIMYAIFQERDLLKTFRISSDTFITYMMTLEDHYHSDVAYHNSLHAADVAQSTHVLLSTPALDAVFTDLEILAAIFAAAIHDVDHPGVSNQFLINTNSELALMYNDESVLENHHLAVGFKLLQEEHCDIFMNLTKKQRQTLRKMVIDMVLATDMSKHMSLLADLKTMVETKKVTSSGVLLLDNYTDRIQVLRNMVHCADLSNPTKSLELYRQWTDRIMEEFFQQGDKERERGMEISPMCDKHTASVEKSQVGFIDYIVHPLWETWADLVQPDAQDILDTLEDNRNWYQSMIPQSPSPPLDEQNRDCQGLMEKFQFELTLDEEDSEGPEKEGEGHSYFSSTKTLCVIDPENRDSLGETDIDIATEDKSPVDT
# Test: qHTS Assay for Inhibitors of PDE-IV (AID 607)
# Conditions: HEK293 ACTOne CNG channel cells, membrane potential fluorescence; series mostly up to 22.9 µM
# Procedure, shortened: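 HEK293 ACTOne cells with CNG channel (1000/well), endogenous PDE4; membrane potential dye, compounds up to 22.9 uM final. Fluorescence Ex 535/Em 590; RO 20-1724 (100 uM final) as reference.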
row,SMILES,Potency
1,O=C(O)C1=CCNCC1,inactive
2,COc1cc(CC(=O)O)ccc1O,inactive
3,CCCCCCCC/C=C\CCCCCCCC(=O)NCCc1ccc(O)c(O)c1,inactive
4,COCc1nc2c([nH]1)c(=O)n(C)c(=O)n2CC(C)C,inactive
5,NC(N)=[N+]1CCc2ccccc2C1,inactive
6,O=c1[nH]c(=O)c2nc3ccccc3nc2[nH]1,inactive
7,Nc1ccc2c3c(cccc13)C(=O)NC2=O,inactive
8,Cc1ccc2c(c1)C(N1CCN(C)CC1)=Nc1cccnc1N2,inactive
9,Cc1cc2c(cc1Cl)N(C(=O)Nc1ccnc3ccccc13)CC2,inactive
10,Cn1c(=O)c2[nH]c(-c3ccc(S(=O)(=O)O)cc3)nc2n(C)c1=O,inactive
11,C=CCn1c(=O)c2c(nc(-c3ccc(S(=O)(=O)O)cc3)n2C)n(C)c1=O,inactive
12,Oc1ccc(Cn2cc[nH]c2=S)cc1,inactive
13,C=CC[C@H](N)C(=O)O,inactive
14,COc1cc2c(CCNC(C)=O)c[nH]c2cc1O,inactive
15,NC1(C(=O)O)CC1,inactive
16,CCCn1c(=O)c2[nH]c(-c3ccc(S(=O)(=O)O)cc3)nc2n(CCC)c1=O,inactive
17,CCN(CC)CCOC(=O)c1cc(Cl)c(N)cc1OC,inactive
18,CC(C)NC[C@H](O)COc1ccc(CC(N)=O)cc1,inactive

row,SMILES,Potency
1,OC1(c2ccc(Cl)cc2)CCN(Cc2c[nH]c3ccccc23)CC1,inactive
2,O=C(O)C1CCNCC1,inactive
3,O=c1oc(Cl)c(Cl)c2ccccc12,inactive
4,NC(N)=NC(N)=Nc1cccc(Cl)c1,inactive
5,[Li+],inactive
6,CCCCCCCCCCCCCCC[C@H](O)[C@H](N)CO,inactive
7,Cc1nc(N=Nc2cc(S(=O)(=O)O)c3cc([N+](=O)[O-])cc(S(=O)(=O)O)c3c2)c(COP(=O)(O)O)c(C=O)c1O,inactive
8,O=C1Nc2ccc(I)cc2/C1=C/c1cc(Br)c(O)c(Br)c1,inactive
9,CCCCCCCCCCC/C=C\C(C)(C)/C=C\CCCC(=O)O,inactive
10,N[C@H](C(=O)O)[C@H](O)C(=O)O,inactive
11,O=c1[nH]c2ccccc2c2ccccc12,inactive
12,O=C(O)C1=CCCN(CCON=C(c2ccccc2)c2ccccc2)C1,inactive
13,COc1ccc(NC(=O)c2ccc(-c3ccc(-c4noc(C)n4)cc3C)cc2)cc1N1CCN(C)CC1,inactive
14,NCCCCN,inactive
15,O=C(O)C1=CC(=C(c2ccc(O)c(C(=O)O)c2)c2ccc(O)c(C(=O)O)c2)C=CC1=O,inactive
16,Cn1c(=O)[nH]c2ncn(C)c2c1=O,inactive
17,O=S(=O)(c1cccc2c(Cl)cccc12)N1CCCNCC1,inactive

# Target: Guanine nucleotide-binding protein G(i) subunit alpha-1 (Homo sapiens) (UniProt P63096)
# Sequence (P63096 whole entry, looked up): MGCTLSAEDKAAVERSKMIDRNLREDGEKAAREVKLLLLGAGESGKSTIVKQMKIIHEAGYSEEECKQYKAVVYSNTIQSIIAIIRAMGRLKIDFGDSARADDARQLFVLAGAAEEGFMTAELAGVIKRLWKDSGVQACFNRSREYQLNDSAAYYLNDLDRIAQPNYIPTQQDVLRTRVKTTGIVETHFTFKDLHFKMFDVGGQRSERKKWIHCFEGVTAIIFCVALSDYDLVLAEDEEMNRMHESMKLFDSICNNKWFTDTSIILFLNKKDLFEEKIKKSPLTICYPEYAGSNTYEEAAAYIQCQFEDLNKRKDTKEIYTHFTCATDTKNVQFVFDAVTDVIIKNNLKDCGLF
# Test: qHTS Assay for Inhibitors of RGS12 GoLoco Motif Activity (Green Fluorophore) (AID 879; active means well fitted curve in the direction sought with a large enough effect; further: potency means the concentration at half of the fitted maximal effect)
# Conditions: Galphai1/FITC-RGS12 GoLoco peptide, fluorescence polarization; series mostly up to 57.1 µM
# Procedure, shortened: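 Fluorescence polarization assay: 50 nM Gαi1 with 10 nM FITC-labeled RGS12 GoLoco peptide in 10 mM Tris pH 7.5, 150 mM NaCl, 0.1 mM GDP, 0.05% NP40, 10 min at room temperature with compound.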
row,SMILES,Potency
1,O=C(O)C1=CCNCC1,inactive
2,COc1cc(CC(=O)O)ccc1O,inactive
3,CCCCCCCC/C=C\CCCCCCCC(=O)NCCc1ccc(O)c(O)c1,inactive
4,COCc1nc2c([nH]1)c(=O)n(C)c(=O)n2CC(C)C,inactive
5,NC(N)=[N+]1CCc2ccccc2C1,inactive
6,O=c1[nH]c(=O)c2nc3ccccc3nc2[nH]1,inactive
7,Nc1ccc2c3c(cccc13)C(=O)NC2=O,0.794 µM (active)
8,Cc1ccc2c(c1)C(N1CCN(C)CC1)=Nc1cccnc1N2,inactive
9,Cc1cc2c(cc1Cl)N(C(=O)Nc1ccnc3ccccc13)CC2,inactive
10,Cn1c(=O)c2[nH]c(-c3ccc(S(=O)(=O)O)cc3)nc2n(C)c1=O,inactive
11,C=CCn1c(=O)c2c(nc(-c3ccc(S(=O)(=O)O)cc3)n2C)n(C)c1=O,inactive
12,Oc1ccc(Cn2cc[nH]c2=S)cc1,inactive
13,C=CC[C@H](N)C(=O)O,inactive
14,COc1cc2c(CCNC(C)=O)c[nH]c2cc1O,inactive
15,NC1(C(=O)O)CC1,inactive
16,CCCn1c(=O)c2[nH]c(-c3ccc(S(=O)(=O)O)cc3)nc2n(CCC)c1=O,inactive
17,CCN(CC)CCOC(=O)c1cc(Cl)c(N)cc1OC,inactive
18,CC(C)NC[C@H](O)COc1ccc(CC(N)=O)cc1,inactive

row,SMILES,Potency
1,OC1(c2ccc(Cl)cc2)CCN(Cc2c[nH]c3ccccc23)CC1,inactive
2,O=C(O)C1CCNCC1,inactive
3,O=c1oc(Cl)c(Cl)c2ccccc12,inactive
4,NC(N)=NC(N)=Nc1cccc(Cl)c1,inactive
5,[Li+],inactive
6,CCCCCCCCCCCCCCC[C@H](O)[C@H](N)CO,inactive
7,Cc1nc(N=Nc2cc(S(=O)(=O)O)c3cc([N+](=O)[O-])cc(S(=O)(=O)O)c3c2)c(COP(=O)(O)O)c(C=O)c1O,inactive
8,O=C1Nc2ccc(I)cc2/C1=C/c1cc(Br)c(O)c(Br)c1,inactive
9,CCCCCCCCCCC/C=C\C(C)(C)/C=C\CCCC(=O)O,inactive
10,N[C@H](C(=O)O)[C@H](O)C(=O)O,inactive
11,O=c1[nH]c2ccccc2c2ccccc12,inactive
12,O=C(O)C1=CCCN(CCON=C(c2ccccc2)c2ccccc2)C1,inactive
13,COc1ccc(NC(=O)c2ccc(-c3ccc(-c4noc(C)n4)cc3C)cc2)cc1N1CCN(C)CC1,inactive
14,NCCCCN,inactive
15,O=C(O)C1=CC(=C(c2ccc(O)c(C(=O)O)c2)c2ccc(O)c(C(=O)O)c2)C=CC1=O,15.8 µM (active)
16,Cn1c(=O)[nH]c2ncn(C)c2c1=O,inactive
17,O=S(=O)(c1cccc2c(Cl)cccc12)N1CCCNCC1,inactive
